# Test results as given in PubChem BioAssay.
# Calls of active or inactive are those of the source. Rule as the data show it, unless noted: active = inhibition above about 80%; inactive = the rest.
# Key:
# [1] = LFS_MB_P medulloblastoma growth inhibition, cell-based, chromothripsis tumors, cisplatin or BGB combos (AID 1671449); details: LFS_MB_P medulloblastoma cells;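 also: cells exposed for 96 hours; 0% = vehicle DMSO and 100% = killing by high DMSO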
# [2] = HDN33 neuroblastoma growth inhibition, cell-based, chromothripsis tumors, cisplatin or BGB combos (AID 1671450); details: HDN33 neuroblastoma cells, stronger effect = higher value;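 also: cells exposed to compound for four days; 0% = vehicle DMSO and 100% = cell killing by high DMSO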
# [3] = ICB984 medulloblastoma cell growth inhibition, synergistic combos for chromothripsis tumors, cisplatin or BGB combos (AID 1671451; call rule not given here;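 also: cells exposed for 96 hours before readout; 0% = vehicle DMSO and 100% = killing by high DMSO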); details: ICB984 medulloblastoma cells, drug combinations, stronger effect = higher value
# [4] = LFS_MB_1R medulloblastoma cell growth inhibition, synergistic combos for chromothripsis tumors, cisplatin or BGB combos (AID 1671452); details: LFS_MB_1R medulloblastoma cells, stronger effect = higher value;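 also: cells exposed for 96 hours before readout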
# [5] = HTB85 osteosarcoma cell growth inhibition, synergistic combos for chromothripsis tumors, BGB or cisplatin IC20 combos (AID 1671453); details: HTB85 osteosarcoma cells, drug combinations, stronger effect = higher value;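 also: cells exposed for 96 hours before readout; 0% = vehicle DMSO and 100% = high DMSO killing control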
# [6] = CRL2098 osteosarcoma cell growth inhibition, synergistic combos for chromothripsis tumors, BGB or cisplatin IC20 combos (AID 1671454); details: CRL2098 osteosarcoma cells, drug combinations, stronger effect = higher value;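 also: cells exposed for 96 h before readout; 0% = vehicle DMSO and 100% = killing by high DMSO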
# [7] = HD-MB03 medulloblastoma cell growth inhibition, synergistic combos for chromothripsis tumors, BGB or cisplatin IC20 combos (AID 1671455; in the data active = inhibition above about 83%;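 also: 0% = vehicle DMSO and 100% = high DMSO as cytotoxic control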); details: HD-MB03 medulloblastoma cells, stronger effect = higher value
# [8] = UWB1.289 ovarian carcinoma cell growth inhibition, synergistic combos for chromothripsis tumors, BGB or cisplatin combos (AID 1671456); details: UWB1.289 ovarian carcinoma cells, stronger effect = higher value;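 also: cells exposed to compound for four days; 0% = vehicle DMSO and 100% = killing by high DMSO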
# [9] = LFS_MB_2R medulloblastoma cell growth inhibition, synergistic combos for chromothripsis tumors, cisplatin combos (AID 1671457); details: LFS_MB_2R medulloblastoma cells, stronger effect = higher value;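 also: cells exposed to compound for four days before readout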
# [10] = MDA-MB-436 breast carcinoma cell growth inhibition, synergistic combos for chromothripsis tumors, BGB or cisplatin combos (AID 1671458; call rule not given here;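 also: cells exposed for 96 hours; 0% = vehicle DMSO and 100% = killing by high DMSO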); details: MDA-MB-436 breast carcinoma growth inhibition, drug combinations, stronger effect = higher value
# [11] = UWB1.289_BRCA1 ovarian cancer growth, cell-based, BGB or cisplatin combinations (AID 1671459); details: UWB1.289 BRCA1 ovarian carcinoma, drug combinations, stronger effect = higher value
# [12] = human astrocyte viability loss, single and combined drugs, cytotoxicity control for chromothriptic childhood tumor combination screen, cell-based, BGB or cisplatin IC20 combos (AID 1671460); details: Human astrocytes, drug combinations, stronger effect = higher value;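 also: cells exposed to compounds for 96 hours before viability readout; 0% = vehicle and 100% = killing control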
# [13] = growth inhibition of BT084 medulloblastoma cells, cell-based, ICGC_MB145, cisplatin and BGB IC40 combos (AID 1671461); details: drug combinations, stronger effect = higher value;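 also: cells exposed to drugs for 96 hours; 0% = vehicle DMSO and 100% = high DMSO full killing control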
# [14] = growth inhibition of RCMB18 medulloblastoma cells, cell-based, cisplatin and BGB IC40 combos (AID 1671462); details: stronger effect = higher value;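 also: cells exposed to compound for four days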
# [15] = growth inhibition of CRL1545 osteosarcoma cells, cell-based, cisplatin and BGB IC20 combos (AID 1671464); details: stronger effect = higher value;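 also: cells exposed to compound for 96 hours before readout; 0% = vehicle DMSO and 100% = high DMSO killing control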
# [16] = viability rescue of complex I mutant cybrids, primary screen, cell-based, galactose medium, ATP luminescence (AID 1645843;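 active = z-score of at least 1.8 in each of two replicates, scored against plate mean and spread of sample wells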;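 also: positive z means more ATP and so rescue of galactose-driven cybrid death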); details: complex I mutant cybrid cells, 72 h, stronger effect = higher value
# [17] = measured here: combination with BGB IC40, at 0.05 µM
# [18] = measured here: with BGB IC20 combination, at 0.5 µM
# [19] = measured here: with cisplatin IC20 combination, at 0.5 µM
# [20] = measured here: combination with cisplatin, at 0.5 µM
# [21] = measured here: combination with cisplatin, at 5 µM
smiles,measurement,setting,value
Cc1cn(C2CC(O)C(COP(=O)(O)OP(=O)(O)OP(=O)(O)O)O2)c(=O)[nH]c1=O (stereo not drawn),inhibition,"[1]; at 0.5 µM, stronger effect = higher value",-19.9% (inactive)
same,inhibition,"[1]; measured here: combination with BGB IC20, at 0.005 µM",-8.93%
same,inhibition,"[1]; measured here: combination with BGB IC40, at 0.005 µM",80.9%
same,inhibition,[1]; [17],0.344%
same,inhibition,"[1]; measured here: combination with cisplatin, at 0.5 µM, stronger effect = higher value",-42.6%
same,inhibition,"[1]; measured here: combination with cisplatin, at 5 µM, stronger effect = higher value",-12.4%
same,inhibition,"[2]; BGB combo, at 5 µM",-9.68%
same,inhibition,[2]; at 0.5 µM,4.14% (inactive)
same,inhibition,"[2]; cisplatin combo, at 5 µM",0.577%
same,inhibition,[2]; [18],-1.96%
same,inhibition,[2]; [19],7.93%
same,inhibition,"[2]; single agent, at 5 µM",1.73%
same,inhibition,"[3]; BGB IC20 combo, at 0.005 µM",10.7%
same,inhibition,"[3]; BGB IC40 combo, at 0.005 µM",17.3%
same,inhibition,"[3]; BGB IC40 combo, at 0.05 µM",24%
same,inhibition,[3]; at 0.5 µM,8.18% (inactive)
same,inhibition,"[3]; cisplatin combo, at 0.05 µM",20.3%
same,inhibition,"[3]; cisplatin combo, at 0.5 µM",3.65%
same,inhibition,"[3]; cisplatin combo, at 5 µM",-24.4%
same,inhibition,"[3]; measured here: 5 uM single agent, at 5 µM",4.13%
same,inhibition,[4]; at 0.5 µM,6.88% (inactive)
same,inhibition,[4]; [17],-1.92%
same,inhibition,[4]; [20],9.07%
same,inhibition,[4]; [21],4.13%
same,inhibition,[5]; at 0.5 µM,7.15% (inactive)
same,inhibition,"[5]; measured here: with BGB IC20, at 0.5 µM",27.1%
same,inhibition,"[5]; measured here: with BGB IC20, at 5 µM",13.2%
same,inhibition,"[5]; measured here: with cisplatin IC20, at 0.5 µM",-5.05%
same,inhibition,"[5]; measured here: with cisplatin IC20, at 5 µM",1.73%
same,inhibition,"[5]; single agent, at 5 µM",10.9%
same,inhibition,[6]; at 0.5 µM,6.85% (inactive)
same,inhibition,"[6]; measured here: combination with BGB at IC20, at 0.5 µM",-16.6%
same,inhibition,"[6]; measured here: combination with cisplatin at IC20, at 0.5 µM",29.2%
same,inhibition,[7]; at 0.5 µM,10.7% (inactive)
same,inhibition,"[7]; measured here: combo with BGB at IC20, at 0.5 µM",9.76%
same,inhibition,"[7]; measured here: combo with cisplatin at IC20, at 0.5 µM",8%
same,inhibition,[8]; at 0.5 µM,7.19% (inactive)
same,inhibition,"[8]; measured here: inhibition with BGB combination, at 0.05 µM",12.5%
same,inhibition,"[8]; measured here: inhibition with cisplatin combination, at 0.05 µM",-3.67%
same,inhibition,[9]; at 0.5 µM,0.97% (inactive)
same,inhibition,[9]; [20],8.52%
same,inhibition,[9]; [21],26.6%
same,inhibition,[10]; at 0.5 µM,2% (inactive)
same,inhibition,"[10]; measured here: BGB combination, at 0.5 µM",-1.94%
same,inhibition,"[10]; measured here: BGB combination, at 5 µM",2.66%
same,inhibition,"[10]; measured here: cisplatin combination, at 0.5 µM",-0.048%
same,inhibition,"[10]; measured here: cisplatin combination, at 5 µM",5.35%
same,inhibition,"[11]; BGB combination, concentration series, at 5 µM",5.28%
same,inhibition,[11]; at 0.5 µM,7.57% (inactive)
same,inhibition,"[11]; cisplatin combination, concentration series, at 5 µM",6.92%
same,inhibition,[12]; at 0.5 µM,2.58% (inactive)
same,inhibition,"[12]; measured here: combo with BGB IC20, at 0.5 µM",-0.198%
same,inhibition,"[12]; measured here: combo with cisplatin IC20, at 0.5 µM",3.8%
same,inhibition,[13]; at 0.5 µM,6.5% (inactive)
same,inhibition,"[13]; cisplatin combination, at 0.5 µM",4.31%
same,inhibition,"[13]; cisplatin combination, at 5 µM",-28.2%
same,inhibition,"[13]; measured here: BGB IC40 combination 0.05 uM, at 0.05 µM",23.2%
same,inhibition,"[13]; single agent, at 5 µM",18.9%
same,inhibition,[14]; at 0.5 µM,-1.71% (inactive)
same,inhibition,"[14]; cisplatin combo, at 5 µM",-2.93%
same,inhibition,"[14]; measured here: BGB IC40 combination, at 0.05 µM",18.6%
same,inhibition,[14]; [20],-28.7%
same,inhibition,"[14]; single agent, at 5 µM",2.51%
same,inhibition,[15]; at 0.5 µM,12.4% (inactive)
same,inhibition,[15]; [18],17.1%
same,inhibition,[15]; [19],8.61%
same,inhibition,"[15]; single agent, at 0.05 µM",-33%
same,inhibition,"[15]; single agent, at 5 µM",-18%
Cc1nsc(NC(=O)N2CCC(C(=O)N3CCCC3)CC2)n1,z-score,[16],-0.375 (inactive)
Cc1nc(CN(C)C2CCN(c3ccc(-n4cccn4)cc3)CC2)cs1,z-score,[16],0.655 (inactive)
CCN(CC)C(CNCc1ccc(OC)c(F)c1)c1ccco1 (stereo not drawn),z-score,[16],-0.84 (inactive)
COC(=O)c1ccc(N2CCC(c3ccccc3Cl)C2)nc1 (stereo not drawn),z-score,[16],0.895 (inactive)
Cc1ccc(Nc2nc(N)nc(-c3ccc(C(=O)N(C)C)cc3)n2)cc1,z-score,[16],2.23 (active)
